Source: PubChem
Most compounds without a hit are left out; they make up all but 12% or so of the library.
Shiga inhibitor – blocks Shiga toxin action in Vero cells. Vero cells, Shiga toxin protein synthesis inhibition reporter. inhibition, % at 38.7 µM. 290,000 compounds, 9.2% hits. AID 2315; in the data active means inhibition mostly above about 28%, no sharp cut-off; inactive means mostly below about 43%
Cycloheximide cs – counter-screen for Shiga toxin inhibitors: cycloheximide protein synthesis inhibition; 300,000 compounds, 12% hits; cell reporter, cycloheximide protein synthesis inhibition counterscreen; AID 2314; max response, %; in the data active means max response mostly above about 13%, no sharp cut-off; inactive means mostly below about 14%; further: read at 38.3 µM for the half of the compounds with a filed dose
Lassa entry inh – Lassa virus entry inhibition | Lassa virus pseudotype entry inhibition, cell reporter | Potency, µM (top dose mostly 37.9 µM), hits mostly inhibitors | 300,000 compounds, 1.2% hits; calls by dose curve; tested in HEK293 cells; further: nearly all actives have a fitted effect of over 50% in size
MARV entry inh – inhibitors of Marburg virus binding or cell entry. Marburg virus pseudotyped entry inhibition, cell reporter. 300,000 compounds, 1.8% hits. Potency, µM (top dose mostly 37.8 µM), usual class: inhibitors. AID 540276; calls by dose curve; tested in HEK293 cells
Each line names hits and unclear results; the compound was inactive in the other large screens.

O=C(Nc1nnc(C2CCCCC2)s1)C1CC(=O)N(c2ccccc2)C1 (stereo not given)	none
COc1ccc2nc(N3C(=O)C(O)=C(C(=O)c4ccco4)C3c3ccc(C)o3)sc2c1 (stereo not given)	none (no result: Shiga inhibitor, Cycloheximide cs)
COc1ccccc1CN1CN(S(=O)(=O)c2ccccc2)c2nc3ccccc3nc21	Shiga inhibitor 110, Cycloheximide cs 31 (no result: Lassa entry inh, MARV entry inh)
COc1ccc(OCCn2c(NC(=O)c3ccco3)nc3ccccc32)cc1	Cycloheximide cs 20
O=C(NCc1ccc(Cl)cc1)c1cnn2ccccc12	Shiga inhibitor 80, Cycloheximide cs 56 (no result: Lassa entry inh, MARV entry inh)
COc1cccc(/C=C/C(=O)OCC(=O)Nc2ccc(Cl)c(S(=O)(=O)N(C)C)c2)c1	none
COc1cc([N+](=O)[O-])ccc1N/C=C/C(=O)c1cccs1	Shiga inhibitor 60, Cycloheximide cs 27, Lassa entry inh inconclusive, MARV entry inh inconclusive
CC1(C(=O)NCc2cc(F)cc(C(F)(F)F)c2)C=CC2(CCCCC2)N1C(=O)c1ccccc1 (stereo not given)	MARV entry inh inconclusive
CSc1ccccc1NC(=O)COC(=O)c1ccccc1Cc1ccccc1	none
Cc1cccc(OCC(=O)NCCCNC(=O)c2ccc(C)nc2)c1	none
COc1ccc(CCC(=O)Nc2ncc(C)s2)cc1OC	none (no result: Lassa entry inh, MARV entry inh)
CCc1ccc(NCc2cc3cc4c(cc3n(CC(=O)Nc3cccc(OC)c3)c2=O)OCO4)cc1	none (no result: Shiga inhibitor, Cycloheximide cs, MARV entry inh)
Cc1ccc(N2CC(NC(=O)c3cccc(Cl)c3)CC2=O)cc1C (stereo not given)	none (no result: Shiga inhibitor, Cycloheximide cs, MARV entry inh)
CC1CCC/C(=C(\C#N)c2nc(-c3cc4ccccc4oc3=O)cs2)C1 (stereo not given)	Shiga inhibitor 89, Cycloheximide cs 51, MARV entry inh inconclusive
CCCNC(=O)N1CCC(c2nc3ccccc3s2)CC1	none (no result: Lassa entry inh, MARV entry inh)
COc1ccc(CCNC(=O)CN(c2cc(C)cc(C)c2)S(=O)(=O)c2c(C)noc2C)cc1OC	none (no result: Lassa entry inh, MARV entry inh)
COc1ccccc1NC(=O)c1sc(Cl)nc1C	none (no result: Lassa entry inh, MARV entry inh)
COc1ccc(-c2csc(Nc3ncccn3)n2)cc1C	Shiga inhibitor 48, Cycloheximide cs 31 (no result: Lassa entry inh, MARV entry inh)
COc1cccc(NC(=O)C(=O)c2cn(CC(=O)N3CCCC3)c3ccccc23)c1	Shiga inhibitor 29.1, Cycloheximide cs 16.7 (no result: Lassa entry inh, MARV entry inh)
COC(=O)[C@H](Cc1ccccc1)NC(=O)N1CCC(C)CC1	none
CCOC(=O)COc1ccc(C(=O)NC2CCCCC2)cc1	none
COc1ccc(-n2nc(C(=O)NCC(=O)N3CCC(C)CC3)c3ccccc3c2=O)c(OC)c1	Cycloheximide cs 16
Cc1nnc(CN(C)C(=O)c2cc(COc3ccc(F)cc3Cl)on2)o1	Shiga inhibitor 93.1, Cycloheximide cs 38.0, MARV entry inh inconclusive
O=C(NCc1ccccc1Br)c1ccc2c(c1)OCCO2	none (no result: Shiga inhibitor)
CCCCc1ccc(-c2ccc(Br)cc2O)nc1	Shiga inhibitor 85.6, Cycloheximide cs 49.4, MARV entry inh inconclusive
COc1ccc(/C=N/NC(=O)c2cccnc2)cc1CSc1nc2ccccc2s1	none
COc1ccc(OC)c(CNC(=O)C(C)n2c(C)c3cnn(-c4ccccc4)c(=O)c3c2C)c1 (stereo not given)	none (no result: Shiga inhibitor, Cycloheximide cs)
COc1ccc(F)c(CN(C)CC2CCCN(CCc3ccc(F)cc3)C2)c1 (stereo not given)	Lassa entry inh inconclusive, MARV entry inh 11µM
CCC(=O)c1ccc2ncccc2c1	Shiga inhibitor 44.0, Cycloheximide cs 21.2
CCN(C(=O)COC(=O)c1cc([N+](=O)[O-])ccc1N1CCOCC1)C1CCS(=O)(=O)C1 (stereo not given)	none (no result: Shiga inhibitor, Cycloheximide cs)
COc1cccc(-c2cc(C(=O)NCc3ccco3)no2)c1	Shiga inhibitor 86, Cycloheximide cs 50, Lassa entry inh inconclusive
CCCOc1ccc(C(=O)NC2CCSc3ccccc32)cc1 (stereo not given)	Lassa entry inh inconclusive
C#Cc1cccc(NC(=O)c2ccc(Cl)cc2Cl)c1	Shiga inhibitor 69.9, Cycloheximide cs 20.4 (no result: Lassa entry inh, MARV entry inh)
COc1ccc(C(=O)Nc2ccnn2C2CCN(C(=O)C3CCOC3)CC2)cc1 (stereo not given)	Shiga inhibitor 53, Cycloheximide cs 25
CC(=O)n1nc(-c2ccco2)nc1SCc1ccccc1	Cycloheximide cs 18.9
O=C(Nc1cccc(-c2nc3cccnc3s2)c1)c1ccco1	Shiga inhibitor 57, Cycloheximide cs 20
O=C1CCCN1c1ccc(N2CCCC2=O)cc1	none (no result: Lassa entry inh, MARV entry inh)
CC(=O)Nc1ccc(C(=O)CSc2ncn(-c3ccccc3)n2)cc1	Cycloheximide cs 23
COc1cc2c(cc1OC)C(c1ccc(F)cc1)N(c1cccc(C#N)c1)C(=O)C2 (stereo not given)	none (no result: Shiga inhibitor, Cycloheximide cs)
COc1ccc(C2C(CC(=O)O)=C(Nc3ccccc3)C(=O)N2c2ccccc2)cc1 (stereo not given)	Cycloheximide cs 37 (no result: Lassa entry inh, MARV entry inh)
